Results on 40 molecules are retold here after PubChem BioAssay (EPA / NIEHS).

Each structure is given as a SMILES string. Inconclusive results are not listed. Active and inactive are the calls of the source. The calls were made as follows: active = hit-call score of the fitted dose curve at least 0.9, where 1 is the maximum; inconclusive = response in the unintended direction; inactive = score below 0.9.

A short description of the assay: ATG_M_19_TRANS: Attagene TRANS-FACTORIAL HepG2 Assay for M19 Transcription Factor (Internal Marker) (AID 2282974). The following applies: HepG2 Attagene TRANS-FACTORIAL M19 internal marker reporter. As for the experimental part:
ATG_TRANS is a cell-based, multiplexed-readout assay that uses HepG2, a human liver cell line, with measurements taken at 24 hours after chemical dosing in a 24-well plate.ATG_M_19_TRANS is one of 30 assay component(s) measured or calculated from the ATG_TRANS assay. It is designed to make measurements of mRNA induction, a form of inducible reporter, as detected with fluorescence intensity signals by Reverse transcription polymerase chain reaction (RT-PCR) and Capillary electrophoresis technology.Data from the assay component ATG_M_19_TRANS was analyzed into 1 assay endpoint. This assay endpoint, ATG_M_19_TRANS, was analyzed in the positive analysis fitting direction relative to DMSO as the negative control and baseline of activity. Using a type of inducible reporter, measures of mRNA for gain-of-signal activity can be used to understand the background control at the transcription factor-level as they relate to the gene . Furthermore, this assay endpoint can be referred to as a secondary readout, because this assay has produced multiple assay endpoints where this one serves a background control function. To generalize the intended target to other relatable targets, this assay endpoint is annotated to the background measurement intended target family, where the subfamily is internal marker.
Human liver HepG2 cells are transiently transfected with multiple reporter transcription units (MRTUs) in 6-well plates using FuGene 6 reagent (Roche; 3 ml FuGene/1 mg DNA). The MRTU constructs are regulated by a cis-regulating element (promoter). […] A major difference between the CIS and TRANS system is that in CIS activities of endogenous TFs are measured, whereas the TRANS assay evaluates changes in activities of exogenous, chimeric NR-Gal4 proteins. […] At the end of 24 hour incubation, total RNA was isolated using TriZol reagent (Invitrogen). The isolated RNA is then reverse-transcribed using oligo(dT) primer and Mo-MLV reverse transcriptase (Invitrogen) with DNAse I (Ambion) treatment for 30 min. The one-tenth of the produced cDNA was amplified by PCR using Taq DNA polymerase (Invitrogen) and two reporter sequence-specific primers. The PCR products were fluorescently labeled by primer extension with 6-arboxyfluorescein (6-FAM) 5'-labeled reporter sequence-specific primer (2 min at 95 C, 20 s at 68 C and 10 min at 72 C) and these products were digested with 5U of HpaI (New England Biolabs) for 2h at 37 C. The fragments were purified using Qiaquick PCR columns (Qiagen), analyzed on an ABI 3130xL genetic analyzer (Applied Biosystems) with peak positions identified by using a set of X-rhodamine (ROX)-labeled MapMarker1000 molecular weight standards (BioVentures). The raw capillary electrophoresis data was processed using Attagraph software (Attagene).
For `C1COCO1`, the result was inactive. For `C=C(C)C(=O)OCCC(C)OC(=O)C(=C)C` (stereo not given), the molecule was classed as inactive. Same read-out and setting: for `CCOC(=O)CC(C)C` the value was “inactive”. With `CC(=O)OC/C=C(C)/C=C/C=C(C)/C=C/C1=C(C)CCCC1(C)C`, the call was inactive. The same measure, in the same setting: for `CC/C=C\CCOC(=O)C(C)C` the value was “inactive”; for `C1=COCCC1`, “inactive”. `CCCc1ccc(N)cc1`: the molecule was classed as inactive.

In the case of `O=C1OC2(c3ccc(O)cc3Oc3cc(O)ccc32)c2ccccc21`, the outcome was inactive. As for `Cc1ccccc1S`, the molecule was called inactive. Same read-out and setting: to `CC1=CCC(C(C)C)=CC1` belongs “inactive”; to `CCOc1ccc(NC(C)=O)cc1`, “inactive”. Same read-out and setting: to `CC(C)(C)c1cc(CCC(=O)OCCSCCOC(=O)CCc2cc(C(C)(C)C)c(O)c(C(C)(C)C)c2)cc(C(C)(C)C)c1O` belongs “inactive”; to `CCCc1ccc(O)cc1`, “inactive”; to `CC(C)COC(=O)c1ccccc1O`, “inactive”. On the same count and under the same terms, for `O=C1CCCCCCCCCCCC(=O)OCCO1` the value was “inactive”; for `CCCCCCOc1ccc(O)cc1`, “inactive”. Consider `CC(C)(C)C1CCC(O)CC1` (stereo not given), for which the molecule was called inactive. Regarding `CCCCCCCCCCOC(=O)c1ccccc1C(=O)OCCCCCCCC`, the call was inactive. The same measure, in the same setting: for `C=C(C)CCCC(C)CCO` (stereo not given) the value was “inactive”; for `CC(=O)CC(C)(C)C1CCCCC1`, “inactive”; for `CC(O)COCC(C)O` (stereo not given), “inactive”.

For `CC(=O)c1ccc(C)cc1`, the outcome was inactive. Turning to `CCCCCCCCCCCCS`, the AC50 is 5.01 µM (active). For `CCCCOCCOC(=O)c1ccccc1C(=O)OCCOCCCC`, the molecule was called inactive. The same measure, in the same setting: for `CC/C(=C(\c1ccccc1)c1ccc(OCCN(C)C)cc1)c1ccccc1` the value was “inactive”; for `COC(=O)c1ccc(C(=O)OC)cc1`, “inactive”; for `OC[C@H]1O[C@@H](O[C@H]2[C@H](O)[C@@H](O)[C@H](O)O[C@@H]2CO)[C@H](O)[C@@H](O)[C@H]1O`, “inactive”.

Consider `O=[N+]([O-])c1cc(N(CCO)CCO)ccc1NCCO`, for which the molecule was called inactive. The same measure, in the same setting: for `[Cu+]` the value was “inactive”. Same read-out and setting: for `COC(=O)c1cccc(C(=O)OC)c1` the value was “inactive”.

As to `C#C[C@]1(O)CC[C@H]2[C@@H]3CCc4cc(O)ccc4[C@H]3CC[C@@]21C`, the outcome was inactive. Still for that read-out and setting: for `C=C1CC[C@H]2O[C@]2(C)CC[C@@H]2[C@@H]1CC2(C)C` the value was “inactive”; for `O=C(O)CS`, “inactive”. On the same count and under the same terms, for `CCCOC(=O)CC` the value was “inactive”; for `CC(=O)Oc1c(C)c(C)c2c(c1C)CC[C@@](C)(CCC[C@H](C)CCC[C@H](C)CCCC(C)C)O2`, “inactive”. Still for that read-out and setting: for `CCC(CC)CO` the value was “inactive”; for `CC(C)CCOC(=O)CC(C)C`, “inactive”.

Consider `C1CCCNCC1`, for which the molecule was classed as inactive. On the same count and under the same terms, to `C=C(C)C(=O)OCCC[Si](OC)(OC)OC` belongs “inactive”. For the molecule `Cc1ccncc1`, the call was inactive.
